Reference: PubChem BioAssay
Active and inactive are the calls of the source. Unless noted, the rule behind the calls is not given here.

What was measured:
[1] = system: Wnt5a (protein binding on small-molecule microarray); test: small molecules binding Wnt5a protein – biophysical, small-molecule microarray, 635/667 nm fluorescence, primary screen (AID 1142); settings: 635 nm fluorescence, higher = more signal;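 note: fluorescence read at 667 nm with signal to noise per printed feature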
[2] = ATP-based viability of Huh7 replicon cells – cell-based, CellTiter-Glo luminescence, basal, 48 h, cytotoxicity control for HCV replication inhibitor project, primary screen (AID 1143); settings: higher = more signal, called active from +8 up or from −8 down;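 note: Huh7 hepatoma cells carrying a hepatitis C replication reporter with no stimulus; test concentration not given here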
[3] = Pseudomonas biofilm growth suppression – PAO1 strain, BacTiter-Glo luminescence, LB-PBS, primary screen (AID 1144); settings: P. aeruginosa PAO1 biofilm, 12 h, higher = more signal
[4] = basal CRE-LacZ reporter activity in PC12 – cell-based, unstimulated, primary screen (AID 1145); settings: no forskolin, luminescence, 4.5 h, higher = more signal, called active from +8 up or from −8 down
[5] = forskolin-driven CRE-LacZ activity in PC12 – cell-based, CRE-LacZ reporter, forskolin-stimulated, primary screen (AID 1146); settings: luminescence, 4.5 h, higher = more signal, called active from +8 up or from −8 down;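 note: PC12 cells with 6xCRE LacZ reporter stimulated by forskolin 10 µM; beta-galactosidase reporter signal reflecting CREB driven transcription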
[6] = molecular target: Streptavidin (Streptomyces avidinii) (UniProt P22629); test: compounds binding control protein streptavidin – biophysical, small-molecule microarray, 635/667 nm fluorescence, artefact control for SMM compound annotation, primary screen (AID 1147); settings: higher = more signal;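 note: signal reflects streptavidin binding to arrayed compounds as a control protein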
[7] = probe aInhba binding on compound microarray – biochemical, small-molecule microarray, 635/667 nm fluorescence, primary screen (AID 1148); settings: higher = more signal;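 note: score merges 667nm spot fluorescence with signal-to-noise for antibody binding to printed compounds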
[8] = molecular target: Torsin-1A (Homo sapiens) (UniProt O14656); test: TOR1A wild-type binding on microarray – cell lysate, small-molecule microarray, lysate, 635/667 nm, primary screen (AID 1149); settings: COS7 hTOR1A-WT lysate, 635 nm fluorescence, higher = more signal
[9] = molecular target: Torsin-1A (Homo sapiens) (UniProt O14656); test: torsin A mutant lysate binding on microarrays – cell lysate, small-molecule microarray, COS7 lysate, 635/667 nm fluorescence, primary screen (AID 1150); settings: COS7 hTOR1A mutant lysate, 635 nm fluorescence, higher = more signal;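 note: score pools 667 nm emission and signal to noise measuring lysate protein binding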
[10] = system: Sonic hedgehog protein (Shh); test: Sonic hedgehog microarray binding compounds – biochemical, small-molecule microarray, 635/667 nm fluorescence, primary screen (AID 1151); settings: 635 nm fluorescence, higher = more signal;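 note: Shh protein binding to compounds spotted on small-molecule microarray slides; score combines spot fluorescence intensity with signal-to-noise across triplicate slides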
[11] = optical density shifts of acrAB sulA E. coli – strain DRC41, OD650, 48 h, E. coli filamentation inducer project, primary screen (AID 1152); settings: higher = more signal, called active from +8 up or from −8 down;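 note: E. coli MC1000 strain DRC41 lacking acrAB efflux pump and sulA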
[12] = probe aLefty1 binding on compound microarray – biochemical, small-molecule microarray, 635/667 nm fluorescence, primary screen (AID 1153); settings: higher = more signal;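 note: score merges spot fluorescence with signal-to-noise ratio from the scanned slide images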
[13] = plasmodial surface anion channel blockers, osmotic lysis – cell-based, P. falciparum Indochina, OD700, 1 h, primary screen (AID 1154); settings: P. falciparum Indochina infected RBC osmotic lysis, higher = more signal, called active from +8 up or from −8 down
[14] = plasmodial surface anion channel blockers, osmotic lysis – cell-based, P. falciparum Indochina, OD700, 2 h, primary screen (AID 1155);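 note: lysis reports solute entry through the parasite surface anion channel PSAC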; settings: P. falciparum Indochina infected erythrocytes, higher = more signal, called active from +8 up or from −8 down
[15] = changes in parasitized red cell lysis, either direction – P. falciparum Indochina, OD700, 3 h, PSAC antagonist project, primary screen (AID 1156); settings: P. falciparum-infected erythrocytes, osmotic lysis, higher = more signal, called active from +8 up or from −8 down
[16] = plasmodial surface anion channel blockers, osmotic lysis – cell-based, P. falciparum Indochina, OD700, 18 h, primary screen (AID 1157); settings: P. falciparum Indochina infected erythrocytes, osmotic lysis OD700, 18 h; higher = more signal, called active from +8 up or from −8 down
[17] = S6 kinase pathway phospho-S6 level changes – cell-based, A549, cytoblot, luminescence, serum-stimulated, primary screen (AID 1158); settings: 5 h, higher = more signal;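 note: serum-stimulated A549 lung adenocarcinoma cells; signal is phosphorylated S6 detected by cytoblot immunostaining with HRP secondary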
[18] = molecular target: NADPH oxidase 2 (Homo sapiens) (UniProt P04839); test: compounds shifting NOX2 Amplex Red fluorescence – cell-based, HEK293-NOX2, PMA-stimulated, NOX inhibitor project, primary screen (AID 1159); settings: 45 min, higher = more signal, called active from +8 up or from −8 down; note: test concentration not given here
[19] = molecular target: NADPH oxidase 4 (Homo sapiens) (UniProt Q9NPH5); test: compounds shifting NOX4 Amplex Red fluorescence – cell-based, HEK293-NOX4, tetracycline-induced, NOX inhibitor project, primary screen (AID 1160); settings: HEK293-NOX4, Amplex Red H2O2 fluorescence, 45 min; higher = more signal, called active from +8 up or from −8 down
[20] = molecular target: NADPH oxidase 5 (Homo sapiens) (UniProt Q96PH1); test: compounds shifting NOX5 Amplex Red fluorescence – cell-based, HEK293-NOX5, NOX inhibitor project, primary screen (AID 1161); settings: HEK293-NOX5, ionomycin, 45 min, higher = more signal
Sequence of NADPH oxidase 5 (Homo sapiens) (Q96PH1 whole entry, looked up): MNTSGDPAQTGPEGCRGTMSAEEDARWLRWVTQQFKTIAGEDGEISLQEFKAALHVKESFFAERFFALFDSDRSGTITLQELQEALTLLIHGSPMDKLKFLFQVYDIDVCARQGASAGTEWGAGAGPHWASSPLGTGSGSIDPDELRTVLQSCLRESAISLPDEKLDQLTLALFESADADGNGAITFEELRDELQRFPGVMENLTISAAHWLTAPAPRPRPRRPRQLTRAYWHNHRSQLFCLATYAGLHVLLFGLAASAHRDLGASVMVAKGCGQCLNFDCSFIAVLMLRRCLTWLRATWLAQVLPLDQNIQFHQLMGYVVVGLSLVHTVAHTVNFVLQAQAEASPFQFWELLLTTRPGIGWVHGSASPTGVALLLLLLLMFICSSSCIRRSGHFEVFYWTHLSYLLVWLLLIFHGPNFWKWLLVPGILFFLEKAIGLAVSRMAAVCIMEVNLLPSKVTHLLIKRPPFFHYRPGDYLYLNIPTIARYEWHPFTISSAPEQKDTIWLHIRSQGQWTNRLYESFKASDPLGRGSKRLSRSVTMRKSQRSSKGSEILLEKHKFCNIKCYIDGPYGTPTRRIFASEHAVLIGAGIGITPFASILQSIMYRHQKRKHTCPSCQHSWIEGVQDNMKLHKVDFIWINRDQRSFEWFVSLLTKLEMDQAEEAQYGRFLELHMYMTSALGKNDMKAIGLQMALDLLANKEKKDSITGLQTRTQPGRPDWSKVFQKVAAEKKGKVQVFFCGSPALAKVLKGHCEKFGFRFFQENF

Sequence of NADPH oxidase 2 (Homo sapiens) (P04839 whole entry, looked up): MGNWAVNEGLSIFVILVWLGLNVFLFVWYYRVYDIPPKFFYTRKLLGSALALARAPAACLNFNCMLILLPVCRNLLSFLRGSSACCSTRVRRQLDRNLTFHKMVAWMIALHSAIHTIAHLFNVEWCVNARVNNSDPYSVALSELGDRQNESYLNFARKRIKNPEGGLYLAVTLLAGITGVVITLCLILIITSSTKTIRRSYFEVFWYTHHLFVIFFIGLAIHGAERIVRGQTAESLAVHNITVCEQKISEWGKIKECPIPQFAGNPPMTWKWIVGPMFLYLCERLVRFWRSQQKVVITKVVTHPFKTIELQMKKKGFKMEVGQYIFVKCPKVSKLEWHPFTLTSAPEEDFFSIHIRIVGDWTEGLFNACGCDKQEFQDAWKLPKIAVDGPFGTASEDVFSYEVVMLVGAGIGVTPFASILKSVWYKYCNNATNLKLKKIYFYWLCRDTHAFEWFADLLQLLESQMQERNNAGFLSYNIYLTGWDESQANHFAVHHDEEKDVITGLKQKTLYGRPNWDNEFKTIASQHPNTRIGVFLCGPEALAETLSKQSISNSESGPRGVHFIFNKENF
Sequence of Streptavidin (Streptomyces avidinii) (P22629 whole entry, looked up): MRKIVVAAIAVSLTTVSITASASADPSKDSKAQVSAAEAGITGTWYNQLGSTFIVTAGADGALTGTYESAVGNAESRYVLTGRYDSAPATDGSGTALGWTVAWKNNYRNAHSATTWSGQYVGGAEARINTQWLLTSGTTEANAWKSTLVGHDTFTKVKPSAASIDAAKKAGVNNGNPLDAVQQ
Sequence of NADPH oxidase 4 (Homo sapiens) (Q9NPH5 whole entry, looked up): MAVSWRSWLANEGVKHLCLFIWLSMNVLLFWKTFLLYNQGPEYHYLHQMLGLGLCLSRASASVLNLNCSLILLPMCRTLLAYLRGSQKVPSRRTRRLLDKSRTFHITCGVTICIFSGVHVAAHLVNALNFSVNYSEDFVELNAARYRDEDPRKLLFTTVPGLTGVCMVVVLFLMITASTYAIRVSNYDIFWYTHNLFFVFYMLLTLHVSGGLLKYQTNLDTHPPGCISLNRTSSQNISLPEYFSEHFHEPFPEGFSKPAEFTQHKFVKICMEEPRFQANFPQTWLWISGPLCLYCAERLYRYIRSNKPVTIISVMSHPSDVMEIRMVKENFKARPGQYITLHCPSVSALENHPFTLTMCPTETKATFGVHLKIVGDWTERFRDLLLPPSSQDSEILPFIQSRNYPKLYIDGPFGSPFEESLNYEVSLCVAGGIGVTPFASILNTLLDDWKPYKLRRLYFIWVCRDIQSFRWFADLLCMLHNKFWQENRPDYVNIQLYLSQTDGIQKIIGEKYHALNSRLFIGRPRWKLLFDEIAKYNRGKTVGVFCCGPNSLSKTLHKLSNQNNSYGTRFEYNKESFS
Sequence of Torsin-1A (Homo sapiens) (O14656 whole entry, looked up): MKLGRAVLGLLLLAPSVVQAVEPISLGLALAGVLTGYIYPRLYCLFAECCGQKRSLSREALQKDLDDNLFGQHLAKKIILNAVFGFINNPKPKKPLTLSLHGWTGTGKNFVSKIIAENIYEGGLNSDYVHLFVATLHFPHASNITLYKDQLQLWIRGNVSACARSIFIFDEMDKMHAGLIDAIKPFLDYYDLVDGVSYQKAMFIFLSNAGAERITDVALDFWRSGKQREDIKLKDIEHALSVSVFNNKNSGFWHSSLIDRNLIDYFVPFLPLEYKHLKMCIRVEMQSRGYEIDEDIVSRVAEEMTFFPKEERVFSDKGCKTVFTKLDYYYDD

SMILES | composite z-score [1] | z-score [2] | z-score [3] | z-score [4] | z-score [5] | composite z-score [6] | composite z-score [7] | composite z-score [8] | composite z-score [9] | composite z-score [10] | z-score [11] | composite z-score [12] | z-score [13] | z-score [14] | z-score [15] | z-score [16] | z-score [17] | z-score [18] | z-score [19] | z-score [20]
C=CCC(OC(C)=O)[C@@H]1[C@@H](N(Cc2cccc3ccccc23)C(=O)c2ccc(-c3ccccc3)cc2)c2cc(OCCCO)ccc2N1C(=O)Cc1ccc(OC)cc1 (stereo not given in full) | 0.36 | -0.454 (inactive) | -0.266 (inactive) | -0.491 (inactive) | 0.117 (inactive) | 0.311 | 0.0018 | 0.0276 | -0.265 | 0.179 | 0.571 (inactive) | -0.277 | 0.177 (inactive) | -0.172 (inactive) | -1.02 (inactive) | 0.0144 (inactive) | 0.904 | -1.6 (inactive) | 0.32 (inactive) | 0.0661
C=CCC(OC(C)=O)[C@@H]1[C@@H](N(Cc2ccc(-c3ccccc3)cc2)C(=O)Cc2ccc(F)cc2)c2cc(OCCCO)ccc2N1C(=O)c1ccc(-c2ccccc2)cc1 (stereo not given in full) | -0.163 | -1.13 (inactive) | -0.757 (inactive) | -1.23 (inactive) | -0.0988 (inactive) | 0.711 | -0.157 | -0.628 | -0.222 | 0.249 | 2.08 (inactive) | -0.0193 | 0.66 (inactive) | -0.221 (inactive) | -0.567 (inactive) | -0.154 (inactive) | 1.26 | -1.49 (inactive) | 0.414 (inactive) | 0.263
CC1CC/C=C\[C@H]2OC34C=CCN(Cn5nnc6ccccc65)C(=O)[C@H]3N(C(CO)C(C)C)C(=O)[C@@H]4C2C(=O)O1 (stereo not given in full) | -0.347 | 0.154 (inactive) | -0.246 (inactive) | -1.03 (inactive) | -1.05 (inactive) | -0.24 | -0.159 | -1.45 | -1.12 | 0.627 | 0.532 (inactive) | 0.0956 | 2.43 (inactive) | 0.0805 (inactive) | 0.752 (inactive) | 0.527 (inactive) | -0.174 | 1.09 (inactive) | 0.134 (inactive) | 2.22
CC(C)[C@@H](CO)NC(=O)[C@H]1[C@@H](c2ccccc2)N(c2ccccc2)O[C@@H]1C | -0.106 | -0.206 (inactive) | -0.736 (inactive) | -0.415 (inactive) | -1.35 (inactive) | -0.327 | 0.0953 | -0.261 | -0.0316 | 0.463 | 1.6 (inactive) | -0.151 | 0.785 (inactive) | -0.0799 (inactive) | -0.466 (inactive) | -0.0146 (inactive) | 0.444 | -0.982 (inactive) | 0.366 (inactive) | 0.153
[N-]=[N+]=NCc1ccccc1C[C@]1(C(=O)N2CCOCC2)N=C(c2ccc(OCCCO)cc2)O[C@H]1c1ccccc1N=[N+]=[N-] | 0.774 | -5.5 (inactive) | -0.447 (inactive) | -0.0017 (inactive) | -1.86 (inactive) | 0.808 | 0.0179 | 1.49 | 1.44 | 1.02 | 0.97 (inactive) | 0.043 | 30 (active) | 25.3 (active) | 2.34 (inactive) | 1.92 (inactive) | 1.73 | -6.05 (inactive) | -2.96 (inactive) | -2.7
COC(=O)[C@@]1(Cc2ccc(F)cc2)[C@H]2c3cc(C(=O)N4CCCC4)n(Cc4ccc(C)o4)c3C[C@H]2CN1C(=O)c1ccccc1 | 0.709 | -2.77 (inactive) | 0.82 (inactive) | -0.182 (inactive) | -1.19 (inactive) | 1.39 | 0.0108 | 0.19 | 0.322 | -0.704 | -1.63 (inactive) | -0.0464 | 4.25 (inactive) | 0.713 (inactive) | 1.57 (inactive) | 0.886 (inactive) | -0.118 | -0.0294 (inactive) | -0.466 (inactive) | -3.03
COC(=O)[C@@]1(Cc2ccc(F)cc2)[C@@H]2[C@@H](CC(=O)[C@H]2CC(=O)C(=O)N(C)C)CN1C(=O)c1ccccc1 | 0.618 | -2.42 (inactive) | 0.215 (inactive) | 0.576 (inactive) | 0.245 (inactive) | 1.91 | 0.242 | 0.447 | 0.884 | -0.552 | -1.78 (inactive) | 0.334 | 2.32 (inactive) | 0.723 (inactive) | 0.806 (inactive) | 0.961 (inactive) | -0.761 | 0.366 (inactive) | -0.21 (inactive) | 0.256
O=C(O)[C@@]1(CCS(=O)(=O)c2ccccc2)COC(c2ccc(OCCCO)cc2)=N1 | -0.142 | 0.122 (inactive) | 1.98 (inactive) | -0.389 (inactive) | -0.298 (inactive) | -0.439 | -0.108 | -0.792 | 0.333 | -1.03 | -0.513 (inactive) | -0.0601 | 1.58 (inactive) | -0.783 (inactive) | -0.821 (inactive) | -0.392 (inactive) | -0.312 | -0.0194 (inactive) | 0.85 (inactive) | 0.779
